Data as given in PMC7819943, “Rice protein-binding microarrays: a tool to detect cis-acting elements near promoter regions in rice”.
In all, about 68,000 sequences were measured (“fluorescence intensity (a.u.)”: median about 9,100, highest 2% from about 16,000 on). The entries come from a sample that favours the highest values as a whole.

target: OsWRKY34 (Oryza sativa, UniProt Q0JBA9 1-250); test: protein-binding microarray (RPBM); PBS, 2% BSA, 51.3 ng/ul salmon testes DNA, 50 uM zinc acetate, 200 nM TF, 25 C, 1 h; high values mean tight binding; conditions: protein: recombinant; tags: N-terminal polyhistidine and DsRed monomer fusion (pET32a); label: CyDye5-dUTP incorporated in the synthesized complementary strand; 3' TTTTT single-stranded linker to array surface; dsDNA, one strand shown
How it was run: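 Binding signal here means per-feature fluorescence intensity in arbitrary units. The values were read on an Axon 4000B scanner after a custom Agilent array, double-stranded by primer extension with Cy5-dUTP, was incubated with 200 nM protein at 25 °C for 1 h in PBS with 2% BSA, salmon testes DNA and 50 µM zinc acetate, then washed. The proteins were transcription factors with an N-terminal polyhistidine tag and DsRed, expressed in E. coli BL21-CodonPlus and purified on Ni–NTA.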

Sequence of OsWRKY34 (Q0JBA9 entry or part of it): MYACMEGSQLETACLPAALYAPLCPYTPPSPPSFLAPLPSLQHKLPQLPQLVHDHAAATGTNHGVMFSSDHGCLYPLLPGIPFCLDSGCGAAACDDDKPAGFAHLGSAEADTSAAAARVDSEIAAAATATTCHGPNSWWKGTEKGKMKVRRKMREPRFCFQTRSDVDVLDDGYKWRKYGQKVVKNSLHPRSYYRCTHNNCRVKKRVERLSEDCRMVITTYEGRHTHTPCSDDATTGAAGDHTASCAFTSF

Sequence | binding signal
GCCGTTAACTTTTTTAAATATGTTTGACCGTTCGTCTTATCGGAGTCACCTAGTGCAG | 10800 fluorescence intensity (a.u.)
TCTCGCCACCTTCGCCTCCATCTCATCGACCGCCCACTTCCGGAGTCACCTAGTGCAG | 12800 fluorescence intensity (a.u.)
TTTCCGCATTTCCGCTCCTCTCTTTTTTACCCTTGACATGCGGAGTCACCTAGTGCAG | 8530 fluorescence intensity (a.u.)
AAACTGGGCCATATCGGTTGGTTTTTGCTCTCTACGTCTCCGGAGTCACCTAGTGCAG | 9280 fluorescence intensity (a.u.)
GCTCGGCGGCGCCGCGGCGGCGGTGGCGGAGGCGGGGATGCGGAGTCACCTAGTGCAG | 8910 fluorescence intensity (a.u.)
TTTTTAATAGATAACGTCGTTGACTTTTTCTCACATGTTTCGGAGTCACCTAGTGCAG | 25600 fluorescence intensity (a.u.)
CATGTGCTAAAAAGTCAACGGTATCAAACATTTTTAAACGCGGAGTCACCTAGTGCAG | 15800 fluorescence intensity (a.u.)
GCCTATCCTGCCCTCTCTACTACCACCCTTATCGATCTCTCGGAGTCACCTAGTGCAG | 8340 fluorescence intensity (a.u.)
TTGATCCTGCTTTTAGTTATAGTTTTTGTTAGGGTGTATTCGGAGTCACCTAGTGCAG | 10100 fluorescence intensity (a.u.)
TACCTCATTCCCTAAATGTTTGACGCCGTTGACTTTTTTACGGAGTCACCTAGTGCAG | 17500 fluorescence intensity (a.u.)
GGGTATTTTTTAAGTAGCTAGGTGTATAATTAAATTAGTTCGGAGTCACCTAGTGCAG | 8760 fluorescence intensity (a.u.)
GAGCTCCAAAGCTACGGTTTTTTTTTCTCTTTCTTTCTCACGGAGTCACCTAGTGCAG | 9080 fluorescence intensity (a.u.)
GGGGTTTGCTATTCTGGCTCTCTATTAAGCTCATAAAAAACGGAGTCACCTAGTGCAG | 23500 fluorescence intensity (a.u.)
GCAATTTTTTACGCCCACACGACTGTCCGAGAGCAATATGCGGAGTCACCTAGTGCAG | 8170 fluorescence intensity (a.u.)
TACATGTCTTAGAGCTACACATCTCTGATTTTTTTTTACACGGAGTCACCTAGTGCAG | 8950 fluorescence intensity (a.u.)
TCGGCCCGAGCGGTGGCGGTGGCGGTGGCGGAGGAGGAGGCGGAGTCACCTAGTGCAG | 10100 fluorescence intensity (a.u.)
GGAGCATGTTCAACCATTCATTGTTTTCTCTATTGCATAACGGAGTCACCTAGTGCAG | 8070 fluorescence intensity (a.u.)
ATTTTGACTTTTTCTTGTACTGTTTGACCATTCATCTTATCGGAGTCACCTAGTGCAG | 16200 fluorescence intensity (a.u.)
CTCTCTTCTTTTTATCTTATTCATATGTATTTATAGCTGACGGAGTCACCTAGTGCAG | 10500 fluorescence intensity (a.u.)
GGCGGCGGCGGCGGCGGAGGTTGGGAAGGAGAGGGAGGGGCGGAGTCACCTAGTGCAG | 11800 fluorescence intensity (a.u.)
ATCACATCTTAACATTTCATTCTCTGCTCAAAGATTCGATCGGAGTCACCTAGTGCAG | 8620 fluorescence intensity (a.u.)

Sequence | binding signal
GCGGCGCGGCGGGGAGGAGGGAGGGGTGGCGTTGAGGTGGCGGAGTCACCTAGTGCAG | 19300 fluorescence intensity (a.u.)
CTCGCGCGTGCCCGCCTCTGCTGTTCTTTCTCTCGCCCTCCGGAGTCACCTAGTGCAG | 11400 fluorescence intensity (a.u.)
GGCAGATGTGGACGGAGGGAGGGAGGGAGGGAGAGGGGCACGGAGTCACCTAGTGCAG | 17100 fluorescence intensity (a.u.)
GGTGGTGTTGTTGGTGGTGCAGTTCTTGGAGTCACATGGTCGGAGTCACCTAGTGCAG | 10300 fluorescence intensity (a.u.)
GTTAGGGTTTTTTTTATTTTTCGATTTTTTTTGTGTTTTTCGGAGTCACCTAGTGCAG | 12000 fluorescence intensity (a.u.)
TTTTGCTTTGGTTGGTTTGCTCGTTTTTTTTTTCTTTTCTCGGAGTCACCTAGTGCAG | 19600 fluorescence intensity (a.u.)
CTCTCTAACTGCAGATTTCCCTCCCCTTTCAACGCGCGCGCGGAGTCACCTAGTGCAG | 8110 fluorescence intensity (a.u.)
TCCGTCCCTAAATATTTGACGCCGTTGACTTTTTAACACACGGAGTCACCTAGTGCAG | 35700 fluorescence intensity (a.u.)
AGTCAATATCTTGCTTTGATACCTTTTTTTTTGCATTTTTCGGAGTCACCTAGTGCAG | 8050 fluorescence intensity (a.u.)
TCATTTGTCATCCATAAGTTTATATTTTGTACTTTTAGTTCGGAGTCACCTAGTGCAG | 8550 fluorescence intensity (a.u.)
AGAATGGTCTTATATGTTGTGTAGTGGTGTGTGGGCGTGTCGGAGTCACCTAGTGCAG | 8170 fluorescence intensity (a.u.)
AAGTTTAATTTGTTATTTTTATTTTTATACGTCATCTTTTCGGAGTCACCTAGTGCAG | 9760 fluorescence intensity (a.u.)
CTCGCCGCCGTTCGTCTCCGCCGCCACCGCCGCCGCCATGCGGAGTCACCTAGTGCAG | 11300 fluorescence intensity (a.u.)
GGCTGTTGTTTTTCCTTGTTATTCTTTCAGTAAGATATTTCGGAGTCACCTAGTGCAG | 12800 fluorescence intensity (a.u.)
GTCAAACATGTGCTAAAAAGTCAACAGTGTCAAACATTTCCGGAGTCACCTAGTGCAG | 9540 fluorescence intensity (a.u.)
CATATGTTGTTTTCTATTTCCCACTAATTTTCGTCATTTTCGGAGTCACCTAGTGCAG | 10400 fluorescence intensity (a.u.)
TTCTGATATCTGGTCATATTTTTTTGAACAGGTAGCTATTCGGAGTCACCTAGTGCAG | 27000 fluorescence intensity (a.u.)
TTTTTTGTTTTTTCTTTGAATTCTTTCCTTACGATTTTTGCGGAGTCACCTAGTGCAG | 13400 fluorescence intensity (a.u.)
CCCTTTGTCCTGCAGTACGTTTTTCCTTGCATTTTTCTTTCGGAGTCACCTAGTGCAG | 19700 fluorescence intensity (a.u.)
TTGGCCATGTTAATGTTTTACTGATCATCAATTTGGTTACCGGAGTCACCTAGTGCAG | 8980 fluorescence intensity (a.u.)
CCTTTGTTCTTGCCGTCTCTTTTTTTTTTTTACAGAAGAACGGAGTCACCTAGTGCAG | 14600 fluorescence intensity (a.u.)
